# TDP-43 tox inh = qHTS of TDP-43 Inhibitors: NCGC Sytravon Library Screen | yeast TDP-43 toxicity rescue, BacTiter-Glo growth, 24 h | Potency, µM (titrated, usually from 46.1 µM), hits mostly activators | 45,000 compounds, 0.45% hits | AID 1347073, 2019; active = well fitted activation curve with a large enough effect; also: nearly all actives have a fitted effect of over 55% in size
#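 TDP-43-expressing yeast, pregrown in raffinose, seeded at OD600 0.02 in galactose medium with compound for 24 hr at 30 deg C. Growth read by BacTiter-Glo luminescence, so rescue of toxicity appears as activation.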
# Hits are given with their value; . = inactive. Shown is part of a subset that was picked to be rich in hits.
SMILES,TDP-43 tox inh
CC(O)(c1cccnc1)c1nc(-c2ccc3c(c2)OCO3)cs1 (centres undefined),.
COc1ccccc1/C=C/c1nc(C#N)c(N2CCCCCC2)o1,.
COc1ccccc1N1CCN(C(=O)c2ccc3c(c2)N(Cc2cc(C)ccc2C)C(=O)c2ccccc2S3(=O)=O)CC1,.
CC(C)CCN1C(=O)c2ccccc2CC1(C)C(=O)NC1CCCCC1 (centres undefined),.
COc1ccc(C(=O)NC(=S)NNC(=O)c2c(-c3ccccc3)noc2C)cc1OC,13µM
CCCCN(CC)CCCNC(=O)C1CCN(c2nc3ccc(CC)cc3s2)CC1,.
CCc1ccc2c(c1)NC(=O)C2(C)Cc1ccc(Cl)cc1 (centres undefined),.
COc1ccc(OC)c(NC(=O)C2Cc3ccccc3CN2S(=O)(=O)c2ccc(F)cc2)c1 (centres undefined),.
CC(O)(c1ccc(F)c(F)c1)c1nc(-c2ccc(Cl)cc2)cs1 (centres undefined),.
Cc1cc(Cl)ccc1OC(C)C(=O)Nc1ccc([N+](=O)[O-])cn1 (centres undefined),22µM
CN(C(=O)CSc1nc2ccc(NC(=O)COc3ccc(F)cc3)cc2s1)c1ccccc1,.
COc1ccc2nc(N3CCCCC3)c(/C=C3\SC(=S)NC3=O)cc2c1,.
Clc1ccccc1-c1cnc2sc(NCc3ccc4c(c3)OCO4)nn12,5.01µM
O=C(COc1c(F)c(F)c(C(F)(F)F)c(F)c1F)Nc1ccc(N2CCOCC2)c(Cl)c1,13µM
Cc1sc(-n2cccc2)c(C(C)NC(=O)Nc2ccccc2Cl)c1C (centres undefined),.
CCOc1ccccc1CNC(=O)c1ccc2c(c1)N(Cc1ccc(C)cc1)CCS2,.
CCCSc1ncc(Cl)c(C(=O)N(Cc2ccc(N(C)C)cc2)C2CCS(=O)(=O)C2)n1 (centres undefined),.
CSc1nnc2c(n1)OC(c1cccc(O)c1Cl)Nc1ccccc1-2 (centres undefined),.
CCOc1ccc(CNC(=O)c2cc3oc4ccccc4c3n2C)cc1,.
Cc1cc(C)cc(C(=O)Nc2nc3ccccc3[nH]2)c1,.
Cc1ccccc1-c1cnn(-c2cccc([N+](=O)[O-])c2)c1N,13µM
COc1cc(CNCc2ccco2)cc(OC)c1O,.
Cc1c(OCC(N)=O)ccc2c(-c3ccccc3)cc(=O)oc12,.
CCCCNS(=O)(=O)c1ccc(C)c(-c2nnc3c4ccccc4c(C)nn23)c1,.
C=CCN=c1scc(-c2ccc(F)cc2)n1/N=C/c1ccccn1,11µM
SMILES,TDP-43 tox inh
O=[N+]([O-])c1ccccc1S(=O)(=O)NCc1ccco1,.
CN(C)c1ccc(NC(=O)Cn2cc(S(=O)(=O)Cc3ccccc3Cl)c3ccccc32)cc1,.
N#C/C(=C/c1ccc(N2CCOCC2)o1)c1ccc(Br)cc1,14µM
CCCCC(=O)NCc1ccccc1Cl,.
CC(=O)c1ccc2c(c1)OCCOCCOc1ccccc1OCCOCCO2,16µM
Cc1ccccc1OCC(=O)OCn1nnc2ccccc2c1=O,.
CCn1c2ccccc2c2cc(CN3CCN(Cc4ccccc4Cl)CC3)ccc21,.
CCCCN(C)CCNC(=O)C1CCN(c2nc3ccc(CC)cc3s2)CC1,.
CN1CCN(/C=C2\SC(=S)NC2=O)CC1,.
COc1cc2c(cc1OC)CN(C(=O)Nc1ccccc1Cl)CC2,12.6µM
CCc1nn(CCCC(=O)NCc2ccc(OC)c(OC)c2)c(=O)c2cc3occc3n12,.
NC(=S)N/N=C/c1cccc(/C=N/NC(N)=S)c1,.
Cc1c(C(=O)Nc2ccc(-c3nc4cc(Cl)ccc4o3)cc2)oc2ccccc12,.
O=C(/C=C/c1cccc([N+](=O)[O-])c1)NCCc1ccc(F)cc1,.
COc1ccccc1N1CCN(c2cnccn2)CC1,.
CC(C)Oc1ccc(C(=O)N(Cc2ccc(N(C)C)cc2)Cc2ccco2)cc1,.
O=C(Nc1cc(Cl)ccc1Cl)C1Cc2ccccc2O/C1=N\O (centres undefined),11µM
O=C(Nc1sc2c(c1C(=O)NCc1ccco1)CCCC2)c1cc(=O)c2ccccc2o1,.
COc1ccc(-c2csc3ncnc(N4CCN(CCO)CC4)c23)cc1,.
CC(=O)Nc1ccc(NC(=O)C2Cc3c(-c4cccc(C(C)=O)c4)ccnc3O2)cc1 (centres undefined),.
O=C(CSc1nc2cc(Cl)ccc2s1)NCc1ccc2c(c1)OCO2,.
O=C(COC(=O)/C=C/c1ccccc1Cl)NCC1CCCO1 (centres undefined),.
N#C/C(=C\c1ccc(N2CCOCC2)o1)C(=O)Nc1ccc(O)cc1,.
O=C(O)CCC(=O)Nc1cccc(-c2csc(-c3ccccc3)n2)c1,.
Clc1ccc(-c2cnc3ccccc3n2)cc1,.
